# PubChem BioAssay (Tox21)
# Values joined by “and” are separate entries in the source; they are usually repeats but may differ in a detail not shown here. Equal entries are not always repeated. Inconclusive results are not listed. Entries that show only a call come without a potency. More than one record can exist for a structure, and the calls need not agree. Active and inactive are the calls of the source. Unless noted, calls follow the shape of the dose curve; as a rule, active = well fitted curve in the direction sought with a large enough effect in the repeat runs; inconclusive = weak or mixed curves; inactive = no such curve, though single readings can be large; an effect the other way counts as inactive or inconclusive.
# Columns and labels:
# [1] = qHTS assay to identify small molecule phospholipidosis (PLD) inducers (AID 1259344; active = well fitted curve in the direction sought with a large enough effect; an effect the other way counts as inactive or inconclusive)
# Method in brief: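 Fluorescent phospholipid staining (LipidTOX Red) measured by automated microscopy in fixed HepG2 cells after 24 h treatment; nuclei counterstained with Hoechst 33342; amiodarone as reference inducer.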
# [2] = qHTS assay to identify small molecule HDAC inhibitors (AID 1259364); also: potency is read from the fitted curve at half-maximal effect;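 also: wild-type HCT-116 cells with endogenous class I/II HDAC activity; nearly all actives have a fitted effect of over 45% in size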
# Method in brief: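 Relative class I and II HDAC activity is taken from the luminogenic signal in HCT-116 cells, with compound exposure 2 hr and reagent development 30 min at room temperature.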
# [3] = qHTS assay to identify small molecule HDAC inhibitors - cell viability counter screen (AID 1259365); also: series mostly up to about 92 µM; nearly all actives have a fitted effect of over 50% in size
# Method in brief: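 To flag cytotoxic hits, 1,500 wild-type HCT-116 cells per well, plated the day before, receive test compounds for 2hr at 37 C before CellTiter-Glo reagent and a luminescence read.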
# [4] = qHTS assay to identify small molecule agonists of the sonic hedgehog signaling (Shh) pathway - cell viability counter screen (AID 1259366); also: nearly all actives have a fitted effect of over 50% in size; also: potency is read from the fitted curve at half-maximal effect
# Method in brief: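 Fluorescence from CellTiter-Fluor reports live cells in this counter screen. NIH/3T3-derived Gli1-Luc reporter cells receive test compounds for 24hr at 37C; reagent goes in at 23hr.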
# [5] = qHTS assay to identify small molecule antagonists of the sonic hedgehog signaling (Shh) pathway - cell viability counter screen (AID 1259367); also: nearly all actives have a fitted effect of over 55% in size; also: potency is read from the fitted curve at half-maximal effect
# Method in brief: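 Using CellTiter-Fluor, viability of Gli1-Luc reporter 3T3 cells is read by fluorescence in the wells used for the Shh luciferase assay. Treatment lasts 23 hr with conditioned medium, then reagent 1 hr at 37C.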
# [6] = qHTS assay to identify small molecule agonists of the sonic hedgehog signaling (Shh) pathway (AID 1259368; calls by dose curve;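 also: NIH/3T3-derived 3T3Gli1-Luc cells carrying a stable Gli1-driven firefly luciferase reporter; series mostly up to about 92 µM; nearly all actives have a fitted effect of over 15% in size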)
# Method in brief: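 Mouse fibroblast (NIH/3T3) reporter cells with stably integrated Gli1-Luc were treated 24 hr with compound; firefly luciferase luminescence served as the read-out.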
# [7] = qHTS assay to identify small molecule antagonists of the sonic hedgehog signaling (Shh) pathway (AID 1259369; calls by dose curve; also: nearly all actives have a fitted effect of over 45% in size; also: potency is read from the fitted curve at half-maximal effect)
# Method in brief: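 Conditioned medium drives Shh signalling in 3T3Gli1-Luc cells; compounds in DMSO co-applied, 24hr at 37 C, then luciferase luminescence.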
# [8] = qHTS assay to identify small molecule agonists of the androgen receptor (AR) signaling pathway in the presence of an antagonist - cell viability counter screen (AID 1259379); also: nearly all actives have a fitted effect of over 25% in size; also: potency is read from the fitted curve at half-maximal effect
# Method in brief: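 A CellTiter-Fluor read-out measured viability of MDA-kb2 reporter cells (MMTV promoter with AR and GR response elements). Treatment: nilutamide 3.0uM final with compounds at 15 concentrations, 16 hr, 37C, 0% CO2.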
# [9] = qHTS assay to identify small molecule agonists of the estrogen receptor beta (ER-beta) signaling pathway - cell viability counter screen (AID 1259380); also: nearly all actives have a fitted effect of over 30% in size; also: potency is read from the fitted curve at half-maximal effect
# Method in brief: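 Cells used were ER-beta-UAS-bla HEK293T in medium with 2% charcoal-stripped FBS. They were treated for 16 hr at 37C. Viability came from CellTiter-Glo luminescence.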
# [10] = qHTS assay to identify small molecule antagonists of the estrogen receptor beta (ER-beta) signaling pathway - cell viability counter screen (AID 1259382); also: nearly all actives have a fitted effect of over 55% in size; also: potency is read from the fitted curve at half-maximal effect
# Method in brief: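 Agonist-stimulated (1nM E2) ER-beta-UAS-bla HEK293T cells are incubated with library compounds for 16 hr at 37C. Cell viability is then assessed in the reporter-assay wells by adding CellTiter-Glo and reading luminescence after 30 min.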
# [11] = qHTS assay to identify small molecule agonists or antagonists of the thyroid stimulating hormone receptor (TSHR) signaling pathway - wild type cell line counter screen (AID 1259384; calls by dose curve)
# Method in brief: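 Counter screen in untransfected Hek293: compounds (15-point titration, triplicate) plus phosphodiesterase inhibitor Ro20-1724 added after 18 h plating; 30 min RT. Intracellular cAMP via competitive d2/cryptate immunoassay, 1 h incubation.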
# [12] = target: Thyrotropin receptor (Homo sapiens) (UniProt P16473); test: qHTS assay to identify small molecule antagonists of the thyroid stimulating hormone receptor (TSHR) signaling pathway (AID 1259385; calls by dose curve; also: nearly all actives have a fitted effect of over 20% in size; also: potency is read from the fitted curve at half-maximal effect)
# Chain of Thyrotropin receptor (Homo sapiens) (P16473 whole entry, looked up): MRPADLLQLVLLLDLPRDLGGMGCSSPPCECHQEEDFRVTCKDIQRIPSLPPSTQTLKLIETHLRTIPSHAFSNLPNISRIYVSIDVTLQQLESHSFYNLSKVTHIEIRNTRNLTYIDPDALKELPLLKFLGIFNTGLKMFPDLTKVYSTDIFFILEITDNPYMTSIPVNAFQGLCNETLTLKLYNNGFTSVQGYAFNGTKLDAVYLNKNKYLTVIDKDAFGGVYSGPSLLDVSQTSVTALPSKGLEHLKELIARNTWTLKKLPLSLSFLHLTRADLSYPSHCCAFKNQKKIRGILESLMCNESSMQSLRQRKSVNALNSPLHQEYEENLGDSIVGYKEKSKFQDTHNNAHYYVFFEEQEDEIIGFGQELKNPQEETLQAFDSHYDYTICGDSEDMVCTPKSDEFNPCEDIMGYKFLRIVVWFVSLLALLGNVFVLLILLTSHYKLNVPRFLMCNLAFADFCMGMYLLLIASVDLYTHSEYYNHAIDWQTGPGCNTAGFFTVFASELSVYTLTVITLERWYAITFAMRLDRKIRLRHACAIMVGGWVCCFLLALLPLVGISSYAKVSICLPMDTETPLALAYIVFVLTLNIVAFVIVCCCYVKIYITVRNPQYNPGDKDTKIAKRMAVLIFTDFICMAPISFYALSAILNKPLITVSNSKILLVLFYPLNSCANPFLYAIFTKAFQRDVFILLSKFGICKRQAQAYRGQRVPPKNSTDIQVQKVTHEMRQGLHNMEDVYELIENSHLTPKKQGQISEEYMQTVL
# Method in brief: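 Antagonist mode: compound-treated TSHR-expressing HEK293 cells were stimulated with 1.5 ng/mL TSH (final) in presence of Ro20-1724 for 30 min at RT. HTRF cAMP detection after 1 h; each compound tested at 15 concentrations, triplicate.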
# [13] = qHTS assay to identify small molecule agonists of the estrogen receptor alpha (ER-alpha) signaling pathway in the presence of an antagonist - cell viability counter screen (AID 1259386);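 also: series mostly up to about 92 µM; cells exposed to compounds for 22 h at 37 °C before the viability read; nearly all actives have a fitted effect of over 30% in size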
# Method in brief: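 ICI-182,780 at 10.0nM final accompanies the compound titration (15 concentrations, 22hr, 37C) on VM7Luc4E2 cells. The CellTiter-Fluor fluorescence readout runs in the same wells as the luciferase assay.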
# [14] = target: Progesterone receptor (Homo sapiens) (UniProt P06401); test: qHTS assay to identify small molecule agonists of the progesterone receptor (PR) signaling pathway (AID 1346784; calls by dose curve; also: nearly all actives have a fitted effect of over 30% in size)
# Chain of Progesterone receptor (Homo sapiens) (P06401 whole entry, looked up): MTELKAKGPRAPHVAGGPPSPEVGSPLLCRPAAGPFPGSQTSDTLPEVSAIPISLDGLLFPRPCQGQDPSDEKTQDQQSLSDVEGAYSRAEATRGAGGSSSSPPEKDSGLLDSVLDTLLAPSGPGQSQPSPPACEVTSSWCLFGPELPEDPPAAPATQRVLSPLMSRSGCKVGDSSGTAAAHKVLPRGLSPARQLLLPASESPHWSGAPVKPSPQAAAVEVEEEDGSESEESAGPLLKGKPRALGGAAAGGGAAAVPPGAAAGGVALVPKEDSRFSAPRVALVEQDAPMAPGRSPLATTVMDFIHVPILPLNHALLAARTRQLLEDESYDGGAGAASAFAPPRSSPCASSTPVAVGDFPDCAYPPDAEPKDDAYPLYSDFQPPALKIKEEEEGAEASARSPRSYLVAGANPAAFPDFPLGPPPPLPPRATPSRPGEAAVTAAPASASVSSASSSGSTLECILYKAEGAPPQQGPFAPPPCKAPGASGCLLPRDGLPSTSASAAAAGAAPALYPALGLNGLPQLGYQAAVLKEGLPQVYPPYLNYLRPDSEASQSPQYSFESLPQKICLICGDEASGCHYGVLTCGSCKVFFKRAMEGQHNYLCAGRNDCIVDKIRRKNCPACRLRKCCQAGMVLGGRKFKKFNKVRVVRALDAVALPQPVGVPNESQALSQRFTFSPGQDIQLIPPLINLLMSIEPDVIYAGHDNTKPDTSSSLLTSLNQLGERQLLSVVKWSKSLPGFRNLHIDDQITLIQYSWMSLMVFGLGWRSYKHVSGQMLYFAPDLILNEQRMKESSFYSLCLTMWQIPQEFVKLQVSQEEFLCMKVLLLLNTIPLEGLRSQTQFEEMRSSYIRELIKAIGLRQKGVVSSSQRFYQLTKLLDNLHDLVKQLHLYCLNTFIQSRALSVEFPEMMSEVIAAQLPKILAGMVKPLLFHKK
# Method in brief: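 Seed PR-UAS-bla HEK 293T cells (2% charcoal-stripped FBS), incubate 6 hr at 37C; add compounds in DMSO, 16 hr at 37C; add LiveBLAzer B/G substrate, 2 hr RT; read fluorescence intensity.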
# [15] = target: Progesterone receptor (Homo sapiens) (UniProt P06401); test: qHTS assay to identify small molecule antagonists of the progesterone receptor (PR) signaling pathway (AID 1346795; active = well fitted inhibition curve with a large enough effect in the signal ratio in the repeat runs, not every such curve was filed as active; the % refers to the signal ratio)
# Method in brief: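 Screening used a GripTite HEK293T line with PR-responsive UAS-beta-lactamase. Cells were challenged with compound in the presence of 1 nM R5020 final for 16 hr at 37C; B/G FRET substrate, 2 hr room temperature, fluorescence.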
# [16] = qHTS assay to identify small molecule antagonists of the progesterone receptor (PR) signaling pathway - cell viability counter screen (AID 1346798); also: series mostly up to about 92 µM; nearly all actives have a fitted effect of over 50% in size
# Method in brief: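 Measures cytotoxicity in parallel with the PR antagonist reporter read: HEK293T PR-UAS-bla cells get compound and R5020 for 16 hr, and remaining viable cells are quantified by CellTiter-Glo luminescence.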
# [17] = target: Estrogen receptor (Homo sapiens) (UniProt P03372); test: qHTS assay to identify small molecule agonists of the estrogen receptor alpha (ER-alpha) signaling pathway in the presence of an antagonist (AID 1259383; calls by dose curve; also: top concentration of the series differs between compounds; nearly all actives have a fitted effect of over 15% in size)
# Chain of Estrogen receptor (Homo sapiens) (P03372 whole entry, looked up): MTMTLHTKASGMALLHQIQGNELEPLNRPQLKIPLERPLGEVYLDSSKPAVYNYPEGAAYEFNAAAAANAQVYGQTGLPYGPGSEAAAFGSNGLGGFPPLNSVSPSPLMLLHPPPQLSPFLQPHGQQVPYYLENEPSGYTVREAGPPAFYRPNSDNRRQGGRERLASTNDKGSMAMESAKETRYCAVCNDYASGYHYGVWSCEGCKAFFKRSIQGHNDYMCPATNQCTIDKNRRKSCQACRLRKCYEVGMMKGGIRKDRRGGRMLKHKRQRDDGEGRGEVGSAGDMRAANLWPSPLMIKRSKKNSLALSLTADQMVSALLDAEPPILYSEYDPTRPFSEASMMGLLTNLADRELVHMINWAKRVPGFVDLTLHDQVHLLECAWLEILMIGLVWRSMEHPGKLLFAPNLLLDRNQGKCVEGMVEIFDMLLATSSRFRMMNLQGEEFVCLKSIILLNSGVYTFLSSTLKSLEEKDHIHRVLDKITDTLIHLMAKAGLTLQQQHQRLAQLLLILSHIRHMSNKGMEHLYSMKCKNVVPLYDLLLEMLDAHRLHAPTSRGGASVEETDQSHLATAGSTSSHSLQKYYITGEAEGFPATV
# Method in brief: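 Using VM7Luc4E2 cells seeded 24hr before treatment, antagonist ICI-182,780 (10.0nM final) was added, followed by compounds at 15 concentrations. Plates incubated 22hr; ONE-Glo luminescence quantified reporter activity.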
# [18] = target: Estrogen receptor beta (Homo sapiens) (UniProt Q92731); test: qHTS assay to identify small molecule agonists of the estrogen receptor beta (ER-beta) signaling pathway (AID 1259377; active = well fitted activation curve with a large enough effect in the signal ratio in the repeat runs, not every such curve was filed as active; the % refers to the signal ratio)
# Chain of Estrogen receptor beta (Homo sapiens) (Q92731 whole entry, looked up): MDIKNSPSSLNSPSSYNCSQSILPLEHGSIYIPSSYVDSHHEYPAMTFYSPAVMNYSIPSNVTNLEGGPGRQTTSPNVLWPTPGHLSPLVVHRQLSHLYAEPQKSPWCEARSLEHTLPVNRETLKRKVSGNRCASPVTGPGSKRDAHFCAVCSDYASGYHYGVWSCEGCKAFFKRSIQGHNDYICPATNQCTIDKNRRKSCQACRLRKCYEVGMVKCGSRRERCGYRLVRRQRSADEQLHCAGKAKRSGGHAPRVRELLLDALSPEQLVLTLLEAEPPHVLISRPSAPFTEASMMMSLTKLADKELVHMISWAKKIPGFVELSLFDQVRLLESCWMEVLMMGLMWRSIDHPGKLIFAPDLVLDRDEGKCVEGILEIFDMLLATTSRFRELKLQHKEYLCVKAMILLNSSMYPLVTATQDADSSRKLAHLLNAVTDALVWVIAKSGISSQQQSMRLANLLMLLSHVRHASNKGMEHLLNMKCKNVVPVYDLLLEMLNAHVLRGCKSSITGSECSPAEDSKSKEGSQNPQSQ
# Method in brief: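 Screening used GripTite ER-beta-UAS-bla cells held in 2% charcoal-stripped FBS medium. After overnight (16 hr) compound incubation at 37C, beta-lactamase activity was detected with a FRET substrate by fluorescence.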
# [19] = target: Estrogen receptor beta (Homo sapiens) (UniProt Q92731); test: qHTS assay to identify small molecule antagonists of the estrogen receptor beta (ER-beta) signaling pathway (AID 1259378; active = well fitted inhibition curve with a large enough effect in the signal ratio in the repeat runs, not every such curve was filed as active; the % refers to the signal ratio; also: potency is read from the fitted curve at half-maximal effect)
# Method in brief: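 Antagonist mode: compounds added to beta-lactamase reporter HEK293T ER-beta-UAS cells stimulated with E2 (1nM final), 16 hr at 37C. LiveBLAzer B/G FRET substrate, 2 hours room temperature, fluorescence read-out.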
Structure (SMILES),outcome [1],Potency [2],Potency [3],Potency [4],Potency [5],outcome [6],Potency [7],Potency [8],Potency [9],Potency [10],Potency [11],Potency [12],Potency [13],Potency [14],Potency [15],Potency [16],Potency [17],outcome [18],Potency [19]
Nc1ccccc1,inactive,inactive,inactive,inactive,inactive,inactive,inactive,inactive,inactive,inactive,inactive,inactive,inactive,inactive,inactive,inactive,,,
C[N+](C)(C)Cc1ccccc1,,inactive,inactive,inactive,inactive,inactive,inactive,inactive,inactive,inactive,inactive,inactive,inactive,inactive,inactive,inactive,inactive,,
C1CCC(NC2CCCCC2)CC1,inactive,inactive,inactive,inactive,inactive,inactive,inactive,inactive,inactive,inactive,inactive,inactive,inactive,inactive,inactive,inactive,inactive,,
C[C@]12CCC(=O)C=C1CC[C@@H]1[C@@H]2CC[C@]2(C)C(=O)CC[C@@H]12,,inactive,inactive,inactive,60.1 µM (active) and inactive,inactive,15.1 µM (active) and 13.7 µM (active) and inactive,inactive,53.5 µM (active) and 54.5 µM (active),47.7 µM (active) and inactive,inactive,inactive,inactive,inactive,,,inactive,inactive,inactive
Nc1ccc(-c2ccc(N)c(Cl)c2)cc1Cl,,inactive and 27.3 µM (active),inactive,inactive and 7.18 µM (active) and 30.6 µM (active),2.27 µM (active) and 8.63 µM (active),inactive,2.74 µM (active) and 1.01 µM (active),inactive and 54.5 µM (active),30.6 µM (active),61.1 µM (active),inactive,inactive and 57 µM (active),inactive,,,,inactive,,25.5 µM (active) and 30.6 µM (active)
CC[N+](CC)(CC)CC,inactive,inactive,inactive,inactive,inactive,inactive,inactive,inactive,inactive,inactive,inactive,inactive,inactive,inactive,inactive,inactive,,,
Nc1ccc(Cl)cc1,,inactive and 27.8 µM (active),inactive,inactive,inactive,inactive,inactive,inactive,inactive,inactive,inactive,inactive,inactive,inactive,,inactive,inactive,,
